Holding throughout (test): NCI-60 one-dose screen, 48 h (100 = growth as untreated, 0 = no growth, -100 = all killed)
Common to all, as to conditions: 10 µM unless noted

In assay [1] the test system is DU-145 prostate.
Assay [2] relates to MALME-3M melanoma.
In assay [3] the test system is MDA-MB-231 breast.
Assay [4] deals with RXF 393 renal.
Assay [5] has as its system SF-268 CNS.
The subject of assay [6] is SF-295 CNS.
The subject of assay [7] is SF-539 CNS.
For assay [8], the system named is UACC-257 melanoma.
Assay [9] has as its system HCT-15 colon.
For assay [10], the system named is HT29 colon.
The test system of assay [11] is SNB-75 CNS.
The subject of assay [12] is SNB-19 CNS.
In assay [13] the test system is U251 CNS.
In assay [14] the test system is PC-3 prostate.
Assay [15] concerns SK-MEL-5 melanoma.
Assay [16] relates to UACC-62 melanoma.
For assay [17], the system named is SK-MEL-28 melanoma.
Assay [18] deals with K-562 leukemia.
For assay [19], the system named is LOX IMVI melanoma.
For assay [20], the system named is M14 melanoma.

Compounds without any hit were thinned out: in the full panel of roughly 83,000, 20% have a hit.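 Compound tested at a single concentration for 48 hours in 96-well plates; a percent growth value below 10 was scored as active.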 A number with no mark means an inactive call. Active and inactive are the calls of the source.

`Cc1cccc(-c2cc(O)c(C(=O)N3CCOCC3)s2)c1`: the growth is 60.3% in assay [1]; 52.6% in assay [2]; 56.7% in assay [3]; 62.9% in assay [4]; 57.1% in assay [5]; 37.9% in [6]. The growth in assay [7] was 33.6%; in [8], 52.8%; in [9], 21.4%; in assay [10], 52.2%; in [11] it was 33.5%; in assay [12] it was 31.5%. For the same molecule, the growth was 28.6% in assay [13]; 60.5% in [14]; 26% in [15]; 34.5% in assay [16]; 56.9% in [17].

For `Cc1cc(C)on1`, the growth in assay [18] is 102%; in assay [2], 112%; in assay [3], 104%; in assay [4] it was 101%; in assay [6], 115%; in assay [7], 103%. Besides, the growth in [8] is 91.6%; in assay [9], 105%; in [10] it was 107%; in [11], 101%; in assay [12], 102%; in assay [13], 98.9%. The growth in [14] is 89.9%; in assay [15] it was 99.6%; in assay [16] it was 110%; in [19], 102%; in [17], 101%.

With `O=C(NCOC(O)C(Cl)(Cl)Cl)NCOC(O)C(Cl)(Cl)Cl` (centres undefined), the growth is 22.2% in [18]; 99.5% in assay [2]; 106% in assay [3]; 125% in assay [4]; 105% in assay [5]; 93.8% in [6]. In addition, the growth in assay [7] was 90.4%; in [8] it was 94.9%; in [20], 100%; in assay [9], 95.8%; in assay [10] it was 94.4%; in [11], 85.6%. Moreover, the growth in assay [12] is 98.4%; in assay [13], 102%; in [14], 95.6%; in assay [15], 102%; in assay [16], 98.8%; in [19], 97.7%. The growth in [17] is 92.8%.

For `Cc1ccc(NSc2ccccc2[N+](=O)[O-])cc1`, the growth is 16.9% in assay [18]; 44.9% in [2]; 53.7% in assay [3]; -6.02% (active) in [4]; 48.7% in assay [5]; 11.4% in [6]. Besides, the growth in assay [7] is -12.3% (active); in assay [8], 58.1%; in assay [20], 7.95% (active); in [9] it was 27%; in assay [10], 5.05% (active); in assay [11], 10.1%. In addition, the growth is 38.1% in [12]; 21.1% in assay [13]; 18% in [14]; 13.6% in assay [15]; 28.6% in [16]; 35% in assay [19]. Moreover, the growth in [17] was 63.7%.

For `CN(C)c1cnccn1`, the growth is 127% in [2]; 72.4% in assay [3]; 94.5% in assay [4]; 91.6% in [5]; 122% in assay [6]; 86.5% in assay [7]. Moreover, the growth was 95.3% in assay [8]; 97.5% in assay [20]; 87.6% in [9]; 104% in [10]; 96.6% in assay [11]; 101% in [12]. In addition, the growth in [13] was 78.4%; in assay [14], 88.6%; in assay [15], 96.1%; in assay [16], 98.6%; in assay [19], 84.3%; in [17], 103%.

On to `C[C@@H]1CC[C@@H]2[C@@H]1[C@H](OC(=O)/C=C/c1ccccc1)[C@]1(C3CCCCC3)C[C@@H](NC(=O)CO)[C@@]2(C)O1`, for which the growth was 107% in assay [1]; 99.2% in assay [2]; 102% in [3]; 53.2% in [4]; 97.4% in assay [5]; 112% in [6]. The growth was 100% in assay [7]; 110% in [8]; 99% in assay [9]; 86% in assay [10]; 85% in [11]; 104% in [12]. Also, the growth is 111% in assay [13]; 94% in assay [14]; 104% in assay [15]; 97% in assay [16]; 98.8% in [17].

In the case of `COc1c(C)cnc(CSc2nc(-c3ccc(C)cc3)cn2-c2ccc(Cl)cc2)c1C`, the growth was 107% in [1]; 93.4% in [2]; 88.5% in assay [3]; 108% in assay [4]; 99.6% in assay [5]; 110% in [6]. Also, the growth is 105% in assay [7]; 91.5% in [8]; 98% in [9]; 73.8% in assay [10]; 98.7% in assay [11]; 93.7% in assay [12]. The growth in assay [13] was 104%; in assay [14], 81.7%; in assay [15], 105%; in assay [16] it was 81.8%; in assay [17], 97.4%.

For the molecule `CCOC(=O)c1ccc(-c2ccc3cc(OC)ccc3c2)nc1C`, the growth in [1] is 103%; in assay [2], 92.8%; in assay [3], 104%; in [4] it was 116%; in assay [5], 96.4%; in assay [6], 100%. The growth in assay [7] is 98.9%; in [8], 107%; in assay [9], 99.2%; in [10] it was 80.2%; in [11] it was 110%; in assay [12] it was 99.6%. The growth in [13] was 104%; in [14] it was 100%; in assay [15] it was 107%; in assay [16], 85.2%; in [17], 91.5%.

With `CCOC(=O)c1nnn(-c2ccccc2)c1C1=CN(C)CCC1`, the growth in assay [1] is 103%; in assay [2], 104%; in assay [3], 112%; in assay [4], 120%; in [5], 92.4%; in assay [6] it was 98.2%. In addition, the growth is 95.2% in [7]; 99.4% in [8]; 99% in assay [9]; 99.1% in assay [10]; 89.8% in assay [11]; 108% in [12]. Moreover, the growth is 102% in assay [13]; 96.4% in [14]; 105% in assay [15]; 100% in assay [16]; 97.3% in assay [19]; 111% in assay [17].

For the origin of these results see PubChem BioAssay (NCI).
